# Source: PubChem BioAssay
# Values without a mark were called inactive. The rule behind the calls is not given here.
# Molecular target: Pantothenate synthetase (Mycobacterium tuberculosis (strain ATCC 25618 / H37Rv)) (UniProt P9WIL5)
# Assay: Recombinant Mtb pantothenate synthetase (PanC) inhibitors, coupled enzyme, confirmatory (AID 375);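 note: 0% = full reaction with vehicle and 100% = no enzyme background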
# Settings: coupled enzyme assay; at 10 µM, hits give high values
# Sequence of Pantothenate synthetase (Mycobacterium tuberculosis (strain ATCC 25618 / H37Rv)) (P9WIL5 whole entry, looked up): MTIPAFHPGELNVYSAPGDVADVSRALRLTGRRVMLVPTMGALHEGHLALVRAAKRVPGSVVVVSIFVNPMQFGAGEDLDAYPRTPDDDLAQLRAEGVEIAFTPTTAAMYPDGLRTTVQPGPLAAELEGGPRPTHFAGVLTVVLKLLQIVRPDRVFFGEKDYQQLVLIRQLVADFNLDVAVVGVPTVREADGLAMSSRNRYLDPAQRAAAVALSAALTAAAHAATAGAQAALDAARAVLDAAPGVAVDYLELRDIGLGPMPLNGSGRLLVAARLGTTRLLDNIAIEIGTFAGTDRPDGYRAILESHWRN
row,Structure (SMILES),inhibition [%]
1,CCN(CC)c1ccc(-c2c(C#N)c(N)nc(OC)c2C#N)cc1,0
2,COc1ccccc1-n1c(SCC(=O)Nc2ccc3c(c2)OCO3)nc2c(c1=O)SCC2,0
3,COc1ccccc1Cn1nnc2c(=O)[nH]c(C3CCN(C(=O)c4ccccc4Cl)CC3)nc21,0
4,COc1ccc(-n2ncc3c(N4CCC(C)CC4)ncnc32)cc1,1
5,COCCn1nnnc1C(c1ccc(OC)cc1)N1CCN(c2ccccc2F)CC1 (stereo unspecified),0
6,CCOc1ccc(S(=O)(=O)N2CCN(C(=O)c3cccn3C)CC2)cc1,0
7,Cc1cccc(-c2nnc(SCC#N)n2-c2cccc(Cl)c2)c1,0
8,Cc1cccc(C2CC(c3ccccc3)Nc3nc(N)nn32)c1 (stereo unspecified),0
9,COc1cccc(C2C(C(=O)c3cccs3)=C(O)C(=O)N2CCCn2ccnc2)c1OC (stereo unspecified),0
10,Cn1c(NC(=O)c2cccc(Cn3cc(Cl)cn3)c2)nc2ccccc21,8
11,O=S(=O)(NC1CCCCC1NS(=O)(=O)c1ccc(F)cc1)c1ccc(F)cc1 (stereo unspecified),0
12,CCc1nc(NCCCN2CCOCC2)c2oc3ccccc3c2n1,2
13,Oc1c(Cl)cc(Cl)cc1CNc1ccc(Br)cn1,4
14,CCOC(=O)C1CCN(c2nc3ccccc3nc2C(C#N)C(=O)OCCOC)CC1 (stereo unspecified),0
15,CCn1c(C(Cc2ccccc2)NC(=O)COC)nc2ccccc21 (stereo unspecified),0
16,CCOC(=O)c1c(NCc2ccc3c(c2)OCO3)c2ccccc2[nH]c1=O,0
